This note sets out measurements from PubChem BioAssay (Tox21).

Experiment [1] in a line: Nuclear factor erythroid 2-related factor 2/antioxidant responsive element (Nrf2/ARE) small molecule agonists: qHTS cell viability counter screen in human keratinocytes (AID 1919968; active = well fitted curve in the direction sought with a large enough effect in the repeat runs; an effect the other way counts as inactive or inconclusive; also: nearly all actives have a fitted effect of over 55% in size; also: potency is read from the fitted curve at half-maximal effect). The essentials: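 Seed 1,500 KeratinoSens cells per well, then incubate 5 h at 37 C/5% CO2. Add compounds in DMSO and incubate 23 h. Add CellTiter-Fluor, wait 1 h and read fluorescence.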
A general note: In qHTS, concentration-response curves come from the screen itself.

Experiment [2] can be described thus: Nuclear factor erythroid 2-related factor 2/antioxidant responsive element (Nrf2/ARE) small molecule agonists: luciferase reporter gene qHTS assay in human keratinocytes (AID 1919969). Also: nearly all actives have a fitted effect of over 35% in size.
The target in experiment [3] is Gonadotropin-releasing hormone receptor (Homo sapiens) (UniProt P30968). Kind of experiment: Human gonadotropin-releasing hormone receptor (GnRHR) small molecule agonists, calcium flux assay in GnRHR-HEK293 cells (AID 1920063). Also: nearly all actives have a fitted effect of over 35% in size. The essentials:
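Cells: HEK293 stably expressing human GnRHR. Steps: overnight (18 h) culture, 1 h calcium dye loading at 37 C, compound addition, kinetic fluorescence read at 480/540 nm. Each compound tested at 15 concentrations in triplicate.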
A general note: Calcium assays in cells follow changes in intracellular calcium, usually with a dye or a luminescent sensor.

For experiment [4], the target named is KiSS-1 receptor (Homo sapiens) (UniProt Q969F8). Kind of experiment: Human kisspeptin (KISS1R) small molecule agonists, calcium flux assay in KISS1R-HEK293 cells (AID 1920064; active = well fitted curve in the direction sought with a large enough effect in the repeat runs; an effect the other way counts as inactive or inconclusive). Put shortly: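 Cells plated and incubated 18 h; dye added, 1 h at 37 C; compounds in DMSO pinned in; signal read at 480/540 nm every second for 3 min. Each compound tested at 15 concentrations in triplicate.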
KiSS-1 receptor (Homo sapiens), sequence (Q969F8 whole entry, looked up): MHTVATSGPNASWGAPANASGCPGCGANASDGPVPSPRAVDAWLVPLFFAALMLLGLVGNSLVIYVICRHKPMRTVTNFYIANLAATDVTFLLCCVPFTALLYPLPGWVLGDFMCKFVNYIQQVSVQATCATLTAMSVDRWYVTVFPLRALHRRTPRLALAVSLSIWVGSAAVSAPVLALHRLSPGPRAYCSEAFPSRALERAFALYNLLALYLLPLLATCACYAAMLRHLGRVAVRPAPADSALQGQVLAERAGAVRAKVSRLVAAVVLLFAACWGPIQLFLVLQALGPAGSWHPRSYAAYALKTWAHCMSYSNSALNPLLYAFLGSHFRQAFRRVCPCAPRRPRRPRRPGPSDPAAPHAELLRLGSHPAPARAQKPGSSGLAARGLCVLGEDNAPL

The nature of experiment [5]: G protein-coupled receptor (GPCR) small molecule agonists, calcium flux assay: HEK293 wild type cell line counter screen (AID 1920065). Put shortly:
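Counter-screen of the Tox21 10K library for non-specific calcium release: dye-loaded cells received compounds in DMSO and were monitored by kinetic fluorescence (480/540 nm, 3 min). Fifteen concentrations, run in triplicate.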

Experiment [6] is described as follows: p53 small molecule agonists, cell-based qHTS assay with human liver microsomes (AID 1963577). The essentials:
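Compounds act here after metabolic activation: human liver microsomes and NADPH, both at 0.5 mg/mL final, were co-added to p53RE-bla cells. Incubation ran 16 h at 37 C, followed by LiveBLAzer detection.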

Experiment [7] is described as follows: p53 small molecule agonists, cell-based qHTS assay with rat liver microsomes (AID 1963578). The essentials:
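Read-out is beta-lactamase reporter fluorescence (LiveBLAzer, 2 h, room temperature, dark) in p53RE-bla cells treated 16 h at 37 C with compound, rat liver microsomes and NADPH, both 0.5 mg/mL final.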

Experiment [8] can be described thus: p53 small molecule agonists, cell-based qHTS assay with human liver microsomes: qHTS cell viability counter screen (AID 1963579). Also: nearly all actives have a fitted effect of over 45% in size. Also: potency is read from the fitted curve at half-maximal effect. The essentials: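 Cells carrying the p53 response-element beta-lactamase reporter are treated for 16 h at 37 C with test compounds in the presence of human liver microsomes and NADPH (both 0.5 mg/mL final); ATP-based CellTiter-Glo luminescence then reports viability.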

Experiment [9] is described as follows: p53 small molecule agonists, cell-based qHTS assay with rat liver microsomes: qHTS cell viability counter screen (AID 1963580). Also: nearly all actives have a fitted effect of over 45% in size. Put shortly: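 Intracellular ATP, by CellTiter-Glo luminescence, defines viability. HCT-116 p53RE-bla cells, 4,000 per well, were compound-treated in the presence of rat liver microsomes and NADPH for 16 h at 37 C.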
The target of experiment [10] is 5-hydroxytryptamine receptor 2A (Homo sapiens) (UniProt P28223). The experiment is described as follows: 5-hydroxytryptamine receptor 2A (HTR2A) small molecule antagonists, cell-based qHTS assay (AID 1963586). Also: nearly all actives have a fitted effect of over 45% in size. Put shortly: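 Antagonist-mode intracellular calcium assay: DOI (4 nM) added after 5 min compound pre-incubation at room temperature to dye-loaded HTR2A-CHO cells. Fluorescence followed for 3 min, sampled every second.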
5-hydroxytryptamine receptor 2A (Homo sapiens), sequence (P28223 whole entry, looked up): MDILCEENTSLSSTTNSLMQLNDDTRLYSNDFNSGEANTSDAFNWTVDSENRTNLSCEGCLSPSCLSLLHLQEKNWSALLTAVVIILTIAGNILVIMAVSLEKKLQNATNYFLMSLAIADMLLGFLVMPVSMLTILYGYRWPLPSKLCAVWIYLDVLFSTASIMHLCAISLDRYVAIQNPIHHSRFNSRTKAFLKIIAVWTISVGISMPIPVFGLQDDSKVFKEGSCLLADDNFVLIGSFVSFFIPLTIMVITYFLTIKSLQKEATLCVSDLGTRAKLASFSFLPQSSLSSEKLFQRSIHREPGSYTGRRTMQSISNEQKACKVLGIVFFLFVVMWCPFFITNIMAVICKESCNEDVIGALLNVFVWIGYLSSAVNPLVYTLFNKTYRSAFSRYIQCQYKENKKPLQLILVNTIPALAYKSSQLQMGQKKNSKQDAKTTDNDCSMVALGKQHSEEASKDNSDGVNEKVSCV

In experiment [11] the target is Muscarinic acetylcholine receptor M1 (Homo sapiens) (UniProt P11229). The experiment is described as follows: Cholinergic receptor muscarinic 1 (CHRM1) small molecule antagonists, cell-based qHTS assay (AID 1963588). Also: nearly all actives have a fitted effect of over 40% in size. The essentials: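 CHRM1-CHO calcium-flux assay, antagonist mode. Cells were seeded 18 h, dye-loaded 1 h at 37 C and given compound for 5 min at RT, then acetylcholine was added at 50nM. FDSS fluorescence was read 3 min; 15 concentrations, three runs.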
Muscarinic acetylcholine receptor M1 (Homo sapiens), sequence (P11229 whole entry, looked up): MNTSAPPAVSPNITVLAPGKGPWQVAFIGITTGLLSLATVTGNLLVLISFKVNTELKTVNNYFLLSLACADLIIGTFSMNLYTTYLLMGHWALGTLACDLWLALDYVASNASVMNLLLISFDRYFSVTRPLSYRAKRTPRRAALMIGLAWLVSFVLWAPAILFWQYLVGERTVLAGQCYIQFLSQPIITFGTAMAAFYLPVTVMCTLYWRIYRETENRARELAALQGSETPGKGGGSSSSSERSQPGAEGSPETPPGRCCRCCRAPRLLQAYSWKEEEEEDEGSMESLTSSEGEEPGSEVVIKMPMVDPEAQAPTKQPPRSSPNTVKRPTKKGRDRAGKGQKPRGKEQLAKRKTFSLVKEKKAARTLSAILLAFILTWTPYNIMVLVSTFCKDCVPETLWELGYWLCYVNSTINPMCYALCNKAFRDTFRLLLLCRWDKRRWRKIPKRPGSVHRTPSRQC

For experiment [12] the target is unchanged. The experiment is described as follows: Cholinergic receptor muscarinic 1 (CHRM1) small molecule agonists, cell-based qHTS assay (AID 1963589). Also: nearly all actives have a fitted effect of over 35% in size. Put shortly:
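Agonist-mode qHTS in CHO cells stably carrying human muscarinic M1. Intracellular calcium is tracked by fluorescence every second after compound transfer; each compound runs at 15 concentrations in three independent runs.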

Experiment [13] in a line: cAMP Responsive Elements (CRE) small molecule agonists, cell-based qHTS assay (AID 1963590). Put shortly:
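Agonist mode qHTS in CRE-bla HEK 293T cells: compounds dosed from DMSO for 3 h at 37 C/5% CO2, followed by LiveBLAzer B/G FRET substrate for 2 h at room temperature.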

A short description of experiment [14]: cAMP Responsive Elements (CRE) small molecule antagonists, cell-based qHTS assay (AID 1963591; active = well fitted inhibition curve with a large enough effect in the signal ratio in the repeat runs, not every such curve was filed as active; the % refers to the signal ratio). Put shortly:
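Antagonist mode: test compounds are co-incubated with the adenylyl cyclase activator NKH477 (0.25 uM final) on CRE-bla HEK293T cells for 3 h at 37 °C, followed by LiveBLAzer substrate loading.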

The target in experiment [15] is Beta-2 adrenergic receptor (Homo sapiens) (UniProt P07550). Kind of experiment: Adrenergic beta2 receptor (ADRB2) small molecule antagonists, cell-based qHTS assay (AID 1963592). Also: series mostly up to about 92 µM; nearly all actives have a fitted effect of over 50% in size. The essentials: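 Cells (CHO, stable ADRB2 overexpression) incubated 18-20hr at 37C; compounds added from DMSO; agonist mix (1nM isoproterenol, 100uM IBMX, 25uM Ro-20-1724) added; 0.5hr RT; d2-cAMP and anti-cAMP-cryptate added; 1hr RT; 665/615 nm read.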
Beta-2 adrenergic receptor (Homo sapiens), sequence (P07550 whole entry, looked up): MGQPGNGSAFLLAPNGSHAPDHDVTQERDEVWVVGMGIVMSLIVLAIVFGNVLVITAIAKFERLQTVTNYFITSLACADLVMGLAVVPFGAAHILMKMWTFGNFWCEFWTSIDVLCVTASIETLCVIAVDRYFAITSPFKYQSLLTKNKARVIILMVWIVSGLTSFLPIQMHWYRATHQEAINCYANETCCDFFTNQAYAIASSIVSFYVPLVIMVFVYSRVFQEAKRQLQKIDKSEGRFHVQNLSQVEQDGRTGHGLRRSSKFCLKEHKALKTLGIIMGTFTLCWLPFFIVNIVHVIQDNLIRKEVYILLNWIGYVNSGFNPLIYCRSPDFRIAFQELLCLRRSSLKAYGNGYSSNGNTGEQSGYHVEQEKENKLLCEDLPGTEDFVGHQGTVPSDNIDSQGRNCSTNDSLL

The target of experiment [16] is D(2) dopamine receptor (Homo sapiens) (UniProt P14416). Kind of experiment: Dopamine D2 receptor (DRD2) small molecule agonists, cell-based qHTS assay (AID 1963594). Also: nearly all actives have a fitted effect of over 35% in size. The essentials: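 cAMP accumulation in DRD2-HEK293 cells measured by HTRF after 1 h detection; compounds added 10 min before NKH477 (200nM […]) forskolin-analogue stimulation, 30 min at room temperature, with Ro20-1724 present at 0.1 mM final.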
D(2) dopamine receptor (Homo sapiens), sequence (P14416 whole entry, looked up): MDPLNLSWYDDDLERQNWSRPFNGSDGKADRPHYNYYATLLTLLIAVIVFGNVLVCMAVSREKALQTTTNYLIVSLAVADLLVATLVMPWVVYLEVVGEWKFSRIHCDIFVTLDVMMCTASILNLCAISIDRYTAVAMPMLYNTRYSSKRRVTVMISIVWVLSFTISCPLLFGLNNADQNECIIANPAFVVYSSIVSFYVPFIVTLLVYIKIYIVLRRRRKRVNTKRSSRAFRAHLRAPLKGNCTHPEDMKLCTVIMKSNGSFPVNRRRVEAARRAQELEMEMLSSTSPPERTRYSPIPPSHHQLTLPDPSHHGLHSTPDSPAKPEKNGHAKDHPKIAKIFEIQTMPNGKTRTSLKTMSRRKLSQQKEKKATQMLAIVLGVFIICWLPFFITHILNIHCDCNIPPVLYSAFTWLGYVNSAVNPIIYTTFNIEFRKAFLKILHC

For experiment [17] the target is unchanged. The experiment is described as follows: Dopamine D2 receptor (DRD2) small molecule antagonists, cell-based qHTS assay (AID 1963595; active = well fitted inhibition curve with a large enough effect in the signal ratio in the repeat runs, with a control signal flat; the % refers to the signal ratio; also: potency is read from the fitted curve at half-maximal effect). The essentials: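 Antagonism was scored as restored cAMP in HEK293-DRD2 cells. These cells were stimulated with 200 nM NKH477 and 12 nM quinpirole for 30 min at room temperature, in the presence of 0.1 mM Ro20-1724.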
In experiment [18] the target is 5-hydroxytryptamine receptor 2A (Homo sapiens) (UniProt P28223). The experiment is described as follows: 5-hydroxytryptamine receptor 2A (HTR2A) small molecule agonists, cell-based qHTS assay (AID 1963587). Also: nearly all actives have a fitted effect of over 30% in size. The essentials: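 Kinetic calcium-flux fluorescence (2 min, 1 sec intervals) after compound addition in agonist mode. HTR2A-CHO cells were cultured 18 h, then dye-loaded 1 h at 37 C.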

The nature of experiment [19]: p53 small molecule agonists, cell-based qHTS assay: qHTS cell viability counter screen (AID 1963581). Also: nearly all actives have a fitted effect of over 45% in size. Put shortly: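 Cells: HCT-116 with p53 response element-driven beta-lactamase. Treatment: 16 h, 37 C, compounds in DMSO. Read: CellTiter-Glo luminescence after 30 min RT.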
Experiment [20] in a line: p53 small molecule agonists, cell-based qHTS assay (AID 1963582; active = well fitted activation curve with a large enough effect in the signal ratio in the repeat runs, not every such curve was filed as active; the % refers to the signal ratio). Put shortly:
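Quantitative HTS in p53RE-bla cells: after a 5 h settling period, compounds delivered in DMSO were left on cells for 16 h at 37 C, and reporter induction was measured as fluorescence following 2 h substrate loading.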

Values without a mark were called inactive. Inconclusive results are not listed. The source made the active and inactive calls. Unless noted, calls follow the shape of the full dose curve.

Gonadotropin-releasing hormone receptor (Homo sapiens), sequence (P30968 whole entry, looked up): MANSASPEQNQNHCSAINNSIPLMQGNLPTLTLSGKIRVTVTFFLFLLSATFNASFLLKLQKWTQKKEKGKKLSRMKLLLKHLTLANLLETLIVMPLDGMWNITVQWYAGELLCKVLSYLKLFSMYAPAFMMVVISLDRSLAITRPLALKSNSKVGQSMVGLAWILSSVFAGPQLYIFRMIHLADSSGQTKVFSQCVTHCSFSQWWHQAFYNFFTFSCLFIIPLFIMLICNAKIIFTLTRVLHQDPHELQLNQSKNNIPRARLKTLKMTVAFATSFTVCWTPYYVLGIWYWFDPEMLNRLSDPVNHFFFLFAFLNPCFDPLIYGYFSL

Turning to `NC(=O)c1ccncc1`, the Potency result in experiment [1], in [2], in experiment [3], in experiment [6], in experiment [7] and in experiment [8] was “inactive” throughout. The Potency entry in [9], in experiment [10], in experiment [11], in experiment [12], in [13] and in [14] was “inactive” in each case. For the same molecule, the Potency result in experiment [15], in experiment [16] and in [17] was “inactive” in each case. The result in [4] and in experiment [5] was inactive.

As for `CC1=C2[C@H](/C=C(\C)C(=O)O)CC[C@@H](C)[C@H]2CC1`, the results for the Potency in [1] and in experiment [8] were 44.9 µM (active) and 29.9 µM (active), respectively. Further, the Potency entry in experiment [2], in [3], in experiment [6], in experiment [7], in experiment [9] and in experiment [18] was “inactive” throughout. Moreover, the Potency entry in experiment [12], in experiment [15], in experiment [16] and in experiment [17] was “inactive” throughout. Further, the outcome in [4] and in [5] was inactive.

Take `COc1ccc2c(c1OC)C(=O)O[C@@H]2[C@H]1c2c(cc3c(c2OC)OCO3)CCN1C`: the Potency result in experiment [1], in [2], in experiment [3], in experiment [6], in [7] and in [8] was “inactive” each time. In addition, the Potency entry in [9], in experiment [13], in experiment [15] and in experiment [16] was “inactive” each time. Besides, the result in experiment [4] and in experiment [5] was inactive.

In the case of `CCc1ccc(O)c(OC)c1`, the Potency result in [1], in experiment [2], in [3], in experiment [6], in [7] and in experiment [8] was “inactive” in each case. Moreover, the Potency result in experiment [9], in experiment [10], in experiment [18], in experiment [11], in experiment [13] and in experiment [14] was “inactive” each time. In addition, the Potency result in experiment [15], in [16] and in [17] was “inactive” in each case. For the same molecule, the outcome in [4] and in experiment [5] was inactive.

Take `C1=CCCC1`: the Potency entry in experiment [1], in [2], in experiment [3], in experiment [6], in experiment [7] and in [8] was “inactive” throughout. Also, the Potency entry in [19], in [20], in [10], in [18], in experiment [11] and in experiment [12] was “inactive” each time. Further, the Potency result in [13], in [14], in experiment [15], in [16] and in experiment [17] was “inactive” throughout. The result in experiment [4] and in experiment [5] was inactive.

Take `CCN(CC)C(=O)/C(C#N)=C/c1cc(O)c(O)c([N+](=O)[O-])c1`: the Potency result in experiment [1], in [2], in experiment [3], in experiment [6], in experiment [7] and in [8] was “inactive” throughout. The Potency result in experiment [9], in experiment [10], in experiment [18], in [11], in [12] and in experiment [15] was “inactive” in each case. Besides, the Potency entry in experiment [17] was “inactive”. For the same molecule, the outcome in experiment [4] and in experiment [5] was inactive.

On to `O=C(/C=C/c1ccccc1)OC/C=C/c1ccccc1`, for which the Potency result in experiment [1], in [2], in experiment [3], in [6], in experiment [7] and in [8] was “inactive” throughout. The Potency result in experiment [9], in [10], in [18], in [11], in experiment [12] and in experiment [13] was “inactive” each time. Moreover, the Potency entry in experiment [14], in experiment [15], in experiment [16] and in [17] was “inactive” throughout. Also, the result in experiment [4] and in experiment [5] was inactive.

Turning to `CN1CCN(CCCN2c3ccccc3Sc3ccc(C(F)(F)F)cc32)CC1`, the Potency in experiment [1] was 29.8 µM (active); in experiment [17], 0.0298 µM (active). In addition, the Potency entry in experiment [2], in experiment [3], in experiment [6], in [7], in [8] and in experiment [9] was “inactive” each time. The Potency entry in experiment [15] and in [16] was “inactive” throughout. Further, the outcome in experiment [4] and in [5] was inactive.
